# Screens: PubChem BioAssay, National Center for Advancing Translational Sciences (NCATS)
# A selection: hits, their analogues and other compounds. The true share with any hit is near 1.6%.
# FUS yeast rescue: FUS proteinopathy suppression in yeast. S. cerevisiae FUS-expressing, growth rescue, OD600, 24 h. Potency, µM (titrated, usually from 76.6 µM), hits mostly activators. actives 0.24% (n = 390,000). AID 1347120;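 further: plate controls were DMSO vehicle for no effect and reference control for full effect; nearly all actives have a fitted effect of over 55% in size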
#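 Read-out: OD at 600 nm after 24hr at 30C, reporting rescue of FUS-induced yeast toxicity. Cells at OD 0.005 in galactose (2%) minimal medium; compounds tested in a dilution series; CP55940 titration from 92uM final as control.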
# Mito fusion act: blocks mitochondrial division or promotes mitochondrial fusion | S. cerevisiae fusion-defective mutant growth rescue, CellTiterGlo 48 h | Potency, µM (series often up to 46.1 µM), for inactives: at the top dose growth rescue (activation), actives largely listed as activators | actives 0.23% (n = 320,000); further: % of control where 0% means no effect; nearly all actives have a fitted effect of over 45% in size
#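 Growth-rescue viability read-out: after 48 h at the non-permissive 37C in glycerol/ethanol YPEG, yeast mitochondrial fusion mutants are measured by CellTiterGlo luminescence; compounds (23 nl pinned per well) restoring growth score as division inhibitors or fusion activators.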
# gsp ag: agonists of gsp mutant (McCune-Albright syndrome); gsp mutant cells, cAMP HTRF, 30 min; Potency, µM (doses to about 76.9 µM), inactives show at the top dose activation (cAMP increase), hits mostly activators; actives 0.13% (n = 340,000); AID 624287; active means well fitted activation curve with a large enough effect; inconclusive means small, poorly fitted or top-dose-only effect, or another doubt; inactive means no such curve, though single readings can be large or run the other way; cell line not stated here;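 further: phosphodiesterase inhibitor Ro 20-1724 added with compounds to block cAMP breakdown; nearly all actives have a fitted effect of over 60% in size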
#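 Cells in DMEM/10% FBS with G418 were pretreated with compounds in DMSO plus […] (300 uM stock) for 30 min at 37C. cAMP was measured by HTRF (cAMP-d2 plus anti-cAMP antibody-K) after 30 min at room temperature.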
# ALOX12 inh: ALOX12 (human) lipoxygenase inhibition | Potency, µM (highest dose often 108 µM), inactives show at the highest dose activity change, negative = inhibition, usual class: inhibitors | P18054 | actives 1.1% (n = 580,000) | purified 12hLO, xylenol orange hydroperoxide absorbance; further: on the % scale 0 is the no-effect control and ±100 the full control effect
# Target sequence (P18054 whole entry, looked up): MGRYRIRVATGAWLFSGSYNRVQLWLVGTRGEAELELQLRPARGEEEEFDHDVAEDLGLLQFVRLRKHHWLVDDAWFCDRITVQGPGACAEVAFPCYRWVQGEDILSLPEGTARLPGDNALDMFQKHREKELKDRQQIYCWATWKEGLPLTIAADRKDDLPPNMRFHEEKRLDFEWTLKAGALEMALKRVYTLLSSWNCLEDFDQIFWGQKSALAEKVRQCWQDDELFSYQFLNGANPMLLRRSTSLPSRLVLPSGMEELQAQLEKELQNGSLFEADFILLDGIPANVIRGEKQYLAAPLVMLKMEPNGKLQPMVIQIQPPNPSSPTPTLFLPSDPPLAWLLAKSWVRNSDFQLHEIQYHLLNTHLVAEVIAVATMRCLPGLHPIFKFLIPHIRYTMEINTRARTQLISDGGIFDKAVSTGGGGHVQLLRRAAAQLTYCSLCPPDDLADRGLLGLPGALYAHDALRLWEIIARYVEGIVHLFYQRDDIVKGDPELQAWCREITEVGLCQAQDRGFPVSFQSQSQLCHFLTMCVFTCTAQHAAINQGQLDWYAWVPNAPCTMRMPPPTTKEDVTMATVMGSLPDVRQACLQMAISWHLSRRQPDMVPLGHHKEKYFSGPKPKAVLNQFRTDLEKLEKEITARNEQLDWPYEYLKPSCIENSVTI
#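 Hydroperoxide product was detected by ferrous iron/xylenol orange as the 573 to 405 nm absorbance ratio. Arachidonic acid at 40 uM (final) was turned over for 30 min at room temperature by 150 nM human 12hLO, pH 7.0 Hepes buffer, after 15 min compound preincubation.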
# gsp antagonist: antagonizes gsp, the McCune-Albright syndrome mutation | Potency, µM (series often up to 76.9 µM), for the others: top-dose activity change, negative = inhibition, actives largely listed as inhibitors | gsp-mutant cells, cAMP HTRF, 30 min | actives 0.4% (n = 340,000); calls by dose curve; cell line not stated here;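 further: intracellular cAMP measured with PDE inhibitor Ro 20-1724 present during compound exposure; on the % scale 0 is the no-effect control and ±100 the full control effect; nearly all actives have a fitted effect of over 65% in size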
#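 Cells in G418 medium, seeded 16-24 h, 37C; buffer exchange to DPBS + 1 mM CaCl2, 0.5 mM MgCl2, 0.05% BSA; cpds in DMSO + […] (300 uM stock), 30 min 37C; HTRF cAMP detection.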
# Starred values were filed as active, the others as inactive; i = inactive; ? = inconclusive; . = not tested or not shown; ! = not confirmed by another sample; [ ] = dose if it differs, or a comment. Unless noted, the call rests on the fitted dose curve; in most records, active means well fitted curve in the direction sought with a large enough effect; inconclusive means small, poorly fitted or top-dose-only effect, or another doubt; inactive means no such curve, though single readings can be large; an effect the other way counts as inactive or inconclusive. Potency means the concentration at half of the fitted maximal effect.
SMILES,FUS yeast rescue,Mito fusion act,gsp ag,ALOX12 inh,gsp antagonist
O=C(Nc1cc(Cl)cc(Cl)c1)C(=O)c1c[nH]c2ccccc12,.,.,.,5%,.
Cc1ccc2c(c1)c1c3n2CCN(C(=O)CCl)C3CCC1 (configuration not stated),i,0%,-37%,11µM*,-12%
COc1cccc(NC(=O)CSc2nnc(Cc3cccs3)n2-c2ccc(C)cc2)c1,?,11%,-2%,8%,?
CCn1c(=O)c([N+](=O)[O-])c(NCCc2ccccc2)c2ccccc21,i,1%,-8%,.,40µM*
Cc1cccc2cc3c(nc12)SC(=NCC1CCCO1)N(Cc1ccco1)C3 (configuration not stated),?,9%,?,.,13%
CC(C)CN1CCC(CN2CCOCC2)CC1,.,.,.,32%,.
C[C@@H]1C(=O)O[C@H]2[C@H]1CC[C@@]1(C)Cc3sc(NC(=O)c4c(F)cccc4F)nc3[C@@H](C)[C@H]21,.,.,.,5%,.
CN(C)c1cc(-c2cccc(NS(C)(=O)=O)c2)ncn1,.,.,.,35µM*,.
CC1CCC(C(C)C)C2=C1C(C#N)(C#N)C(C#N)(C#N)C(c1ccccc1)N2 (configuration not stated),i,-2%,1%,40µM*,-2%
OCCCNc1nc(-c2ccc(Cl)cc2)nnc1-c1ccc(Br)cc1,i,13µM*,?,?,-26%
CC(=O)N1c2ccc(S(=O)(=O)N3CCC(C(=O)NCc4ccc(Cl)cc4)CC3)cc2CC1C (configuration not stated),?,5%,1%,-24%,?
COc1ccc(C2NC(=S)NC3=C2CCc2ccccc23)cc1 (configuration not stated),.,.,.,40µM*,.
N#Cc1c(N)n[nH]c1CCCNC(=O)c1cc(-c2ccco2)nc2ccccc12,.,.,.,20µM*,.
O=C(O)CCCCCCCCCc1cccs1,.,.,.,11%,.
COc1cc(NS(=O)(=O)c2ccc(NC(=S)NC(=O)c3ccco3)cc2)ncn1,i,0%,-1%[15.4 µM],?,-12%
Cc1cn([C@@H](CCCCN)C(=O)NCCCCCCCCCCC(=O)N2CCNCC2)nn1,i,-3%,.,32µM*,7%
COc1cccc(N2CCN(C(=O)C3CCN(S(=O)(=O)c4ccc5c(c4)CC(C)N5C(C)=O)CC3)CC2)c1 (configuration not stated),14µM*,0%,-68%,-8%,?
O=C1S/C(=C\C=C\c2ccco2)C(=O)N1c1ccc(O)cc1,i,1%,18%,40µM*,?
COc1cc(CN(C)C)cc(C=O)c1O,i,-2%,-1%[15.4 µM],.,9%
O=C(C[C@@H]1CCNC[C@@H]1Cc1cc(COc2ccccc2)on1)N1CCC(n2c(=O)[nH]c3ccccc32)CC1,.,.,.,10%,.
CCCNc1c(NS(=O)(=O)c2ccc(Cl)cc2)c(=O)oc2ccccc12,.,.,.,-6%,.
CC(=O)Nc1ccc(CN2CCn3c(nnc3C3CCNCC3)C2)cc1,.,.,.,11µM*,.
COc1cc(OC)cc(OC(=O)c2cc(OC)cc(OC)c2)c1,.,.,.,16%,.
C=CCn1c(SCc2ccccc2C#N)nnc1-c1cc(Br)ccc1O,?,24%,-2%,-16%,35µM*
COc1ccc(-n2nnnc2SCC(=O)c2ccc(O)c(O)c2)cc1,i,-5%,?,4.5µM*,-29%
SMILES,FUS yeast rescue,Mito fusion act,gsp ag,ALOX12 inh,gsp antagonist
O=C1COc2ccc(OCc3ccccc3)nc2CN1CCOc1ccccc1,.,.,.,11µM*,.
Cn1c(-n2cccc2)c(-c2c(-c3cccc4ccccc34)[nH]c3c2c(=O)[nH]c(=O)n3C)c(=O)[nH]c1=O,.,.,.,18µM*,.
O=C(COc1cccc(-n2cnnn2)c1)N1CCN(S(=O)(=O)c2cccc(F)c2)CC1,.,.,.,-23%,.
Cc1ccc(Cl)cc1N1CCN(C(=O)C2CCN(S(=O)(=O)c3cccnc3)CC2)CC1,?,-2%,-1%,95%,?
CC1CCCN(CCOCCOc2ccc(Cl)cc2Br)C1 (configuration not stated),7.1µM*,10%,-25%,?,18%
CCc1ccccc1NC(=O)c1ccc2c(Cl)c3c(nc2c1)CCC3,.,.,.,-27%,.
CN1CCN(c2ccc(NC(=O)c3cc4ccccc4o3)cc2)CC1,i,1%,-57%,-11%,-3%
COc1ncc(-c2cccc(COc3ccc4c(cnn4CC[S+](C)(=O)[O-])c3)c2)cn1,.,.,.,-29%[176 µM],.
CCOC(=O)/C=C/c1ccc(NC(=O)c2ccc(CN3CCOCC3)cc2)cc1,.,.,.,-5%,.
C[C@H](NC(=O)c1[nH]cnc1C(=O)Nc1ccc(Cl)cc1)c1ccccc1,i,7%,.,45µM*,-11%
O=c1c(-c2ccco2)nc2ccccc2n1C(CCc1ccccc1)c1nc2ccccc2[nH]1 (configuration not stated),i,.,.,?,.
CN1c2ccccc2C(O)=C(C(=S)Nc2ccccc2)S1(=O)=O,i,0%,4%,?,?
O=[N+]([O-])CC(=Nc1ccc(Cl)cc1)N/N=C\c1oc(O)c2ccccc12,i,-4%,-7%[15.4 µM],4µM*,-7%
O=C(NCc1ccccn1)C1(c2ccccc2)CCC1,.,.,.,-22%,.
COCCN1C(=O)C(O)=C(C(=O)c2cccs2)C1c1ccccc1 (configuration not stated),?,-4%,3.5µM*,?,8%
O=C(NC1(C(F)(F)F)C(=O)Nc2c1c(=O)[nH]c(=O)n2Cc1ccco1)c1ccccc1F (configuration not stated),.,.,.,8%,.
COc1ccc(NCc2cc3ccc(OC)cc3n(CC(=O)Nc3cc(Cl)ccc3C)c2=O)cc1,i,.,.,-14%,.
CC(=O)Oc1cc2c(cc1Cl)C(c1cccs1)CC1(CC(C)(C)NC(=S)N1)O2 (configuration not stated),i,-11%,-15%[15.4 µM],32µM*,-6%
Cc1nc(-c2ccc(CCNC(=O)c3nccnc3N)cc2)cs1,.,.,.,9%,.
CC1CCCN(S(=O)(=O)c2ccc(NC(=O)CN3C(=O)NC(C)(c4ccccc4)C3=O)cc2)C1 (configuration not stated),28µM*,-6%,7%,4%,-2%
Cc1ccc(C(=O)NC(=S)NNC(=O)COc2ccc([N+](=O)[O-])cc2)cc1,i,-7%,15%[15.4 µM],?,-13%
C(=N\N(Cc1ccccc1)c1ccccc1)/c1cccnc1,i,4%,-47%,?,-10%
CC(NC(=O)CSc1nnc(COc2ccccc2Cl)n1C)c1ccc2c(c1)OCO2 (configuration not stated),.,.,.,0%,.
Cc1cc(C)c2cc(C(=O)OC(C)C(=O)N3CCCCCC3)[nH]c2c1 (configuration not stated),.,.,.,36%,.
Cc1ccn2cc(-c3ccccc3)cc2c1,.,.,.,32µM*,.
COc1ccc(Cc2c(-c3ccc(C)cc3)nc3ccc(Cl)cn23)c(C)c1,i,.,.,40µM*,.
